Measurements from PubChem BioAssay (Tox21).
Active and inactive are the calls of the source. A call without a number means that no potency is given here. Calls come from the whole dose curve; as a rule, active = well fitted activation curve with a large enough effect in the repeat runs; inconclusive = weak or mixed curves; inactive = flat fitted curve, though single readings scatter.

assay: A CellTox Green Cytotoxicity Assay to monitor cytotoxicity in HepG2 cells - 0 hour (AID 1224882); conditions: CellTox Green fluorescence; series mostly up to 76.8 µM; note: nearly all actives have a fitted effect of over 35% in size
Source text: National Center for Advancing Translational Sciences [NCATS]
NIH Chemical Genomics Center [NCGC]
U.S. Environmental Protection Agency [EPA]
National Institutes of Environmental Health Sciences [NIEHS]
National Toxicology Program [NTP]
Cell-based models are critical for drug discovery. Determining the natural cytotoxic effects resulting from test compounds is an essential research activity. A CellTox Green Cytotoxicity Assay to monitor cytotoxicity in real time of continues cell culture during 40 hours of the compound treatment was used to screen Tox21 10K library compounds in HepG2 cells. CellTox Green Cytotoxicity Assay is a nonlytic, homogeneous, biofluorescent method to measure cytotoxicity in cell culture after experimental manipulation. The assay system uses a proprietary asymmetric cyanine dye that is excluded from viable cells but preferentially stains the dead cell's DNA. […] Viable cells produce no appreciable increases in fluorescence. Therefore, the fluorescence signal produced by the binding interaction with dead cell DNA is proportional to cytotoxicity.
The mixture of HepG2 cell suspension and reagents were dispensed at 600cells/6 ul/well in 1536-well tissue culture treated black solid bottom plates using a Multidrop dispenser. After the assay plates were incubated at a 37 C/5% CO2 incubator for 5 hours, 23 nL of compounds dissolved in DMSO, positive and negative controls was transferred to the assay plate by a pintool work station. The plates were incubated at 37 C for 40 hours. The fluorescence intensity were measured at 0h, 8h, 16h, 24h, 32h and 40h time points using ViewLux plate reader during compound treatment.

Row | SMILES | Potency
1 | CCCCCCCCCCC(=O)O | inactive
2 | CC(C)(C)CC(=O)OCC(=O)[C@@]1(O)CC[C@H]2[C@@H]3CCC4=CC(=O)C=C[C@]4(C)[C@H]3[C@@H](O)C[C@@]21C | inactive
3 | Oc1ccc(Cl)c2cccnc12 | inactive
4 | CCOC(C)=O | inactive
5 | Nc1nnc(-c2ccc([N+](=O)[O-])o2)o1 | inactive
6 | Cc1cc(C)c(N)cc1C | inactive
7 | COc1ccc(OC(=O)N(CC(=O)O)Cc2ccc(OCCc3nc(-c4ccccc4)oc3C)cc2)cc1 | inactive
8 | CCOC(=O)[C@H](CCc1ccccc1)N[C@@H](C)C(=O)N(CC(=O)O)C1Cc2ccccc2C1 | inactive
9 | O=C(O)CCCCCCCCCCCBr | inactive
10 | c1ccc2c(c1)CCc1ccccc1N2 | inactive
11 | O=C1NC(=O)c2cc([N+](=O)[O-])ccc21 | inactive
12 | CC(C)C[C@H](NC(=O)[C@H](CCc1ccccc1)NC(=O)CN1CCOCC1)C(=O)N[C@@H](Cc1ccccc1)C(=O)N[C@@H](CC(C)C)C(=O)[C@@]1(C)CO1 | inactive
13 | CCOC(=O)OC(C)OC(=O)[C@@H]1N2C(=O)[C@@H](NC(=O)[C@H](N)c3ccccc3)[C@H]2SC1(C)C (stereo not given in full) | inactive
14 | CCCC(=O)C(=O)O | inactive
15 | CC(CCC(=O)O)C(=O)O (stereo not given) | inactive
16 | OCCOCC#CCOCCO | inactive
17 | C[C@@H](O[C@H]1OCCN(Cc2n[nH]c(=O)[nH]2)[C@H]1c1ccc(F)cc1)c1cc(C(F)(F)F)cc(C(F)(F)F)c1 | inactive
18 | O=C1C(=O)c2ccccc2C(O)=C1C1CCC(c2ccc(Cl)cc2)CC1 (stereo not given) | inactive
19 | CN(C(=O)CN(CCO)CC(=O)N(C)C(C)(C)Cc1ccccc1)C(C)(C)Cc1ccccc1 | inactive
20 | C=CCc1ccccc1OCC(O)CNC(C)C (stereo not given) | inactive

Row | SMILES | Potency
21 | c1ccc(C[n+]2cccc3ccccc32)cc1 | inactive
22 | CCOC(=O)c1ccccc1C(=C1C=C(Br)C(=O)C(Br)=C1)c1cc(Br)c(O)c(Br)c1 | inactive
23 | CN1CCCC(n2nc(Cc3ccc(Cl)cc3)c3ccccc3c2=O)CC1 (stereo not given) | inactive
24 | Cc1ccccc1S | inactive
25 | OC[C@H]1O[C@@H](n2cnc3c(=S)nc[nH]c32)[C@H](O)[C@@H]1O | inactive
26 | CN1C(=O)N(c2ccccc2Br)Cc2cnc(Nc3ccc4c(c3)OCC(CO)O4)nc21 (stereo not given) | inactive
27 | CN1CCCN=C1COC(=O)C(O)(c1ccccc1)C1CCCCC1 (stereo not given) | inactive
28 | C[C@@H]1CC(=O)NN=C1c1ccc(NN=C(C#N)C#N)cc1 | inactive
29 | CCCCOc1ccc(OCCCN2CCOCC2)cc1 | inactive
30 | CC(C)=CCC/C(C)=C/CC/C(C)=C/C(=O)OCC(=O)[C@@]1(O)CC[C@H]2[C@@H]3CCC4=CC(=O)C=C[C@]4(C)[C@H]3[C@@H](O)C[C@@]21C | inactive
31 | Nc1cccc2c1CN(C1CCC(=O)NC1=O)C2=O (stereo not given) | inactive
32 | COc1cc(Nc2c(C#N)cnc3cc(OCCCN4CCN(C)CC4)c(OC)cc23)c(Cl)cc1Cl | inactive
33 | CC(=O)Oc1ccc([N+](=O)[O-])cc1CCl | inactive
34 | C(=C\c1ccccc1)/c1ccccc1 | inactive
35 | COc1cc(C(=O)NC2CCN(C)CC2)ccc1Nc1ncc2c(n1)N(C1CCCC1)CC(F)(F)C(=O)N2C | inactive
36 | CC=C(Cl)Cl | inactive
37 | CCC1NC(=O)c2cc(S(N)(=O)=O)c(Cl)cc2N1 (stereo not given) | inactive
38 | CCC(C)(C)OC | inactive
39 | CN1C(C(=O)Nc2ccccn2)=C(O)c2sccc2S1(=O)=O | inactive
40 | CCCCC(CC)COP(=O)(O)O (stereo not given) | inactive
